Data taken from the supplement of paper PMC10646978.
± gives the standard deviation.

Tests used:
Conditions in all cases: modulator concentration 10 µM
[1] = test system: RAW-Dual (murine macrophage reporter line); assay: NF-kB reporter (SEAP) activity fold change vs agonist alone; higher = enhanced NF-kB activity
How it was run: (§1)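 RAW-Dual murine macrophage reporter cells were seeded at 50 000 per well in 384-well plates and pre-incubated 1 hour at 37 °C with compound pin-transferred to 10 μM final. After 1 hour, a PRR agonist was added and cells incubated overnight. Supernatant NF-κB (SEAP, QUANTI-Blue, 620 nm absorbance) and IRF (Lucia luciferase, QUANTI-Luc, luminescence) signals were divided by the mean agonist-only control on the same plate to give fold change. Two replicate plates were averaged, with errors by propagation.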

[2] = test system: RAW-Dual (murine macrophage reporter line); assay: IRF reporter (Lucia luciferase) activity fold change vs agonist alone; higher = enhanced IRF activity
How it was run: as §1

[3] = test system: RAW-Dual (murine macrophage reporter line); assay: viability score (confluency relative to resting cells, overnight) (fraction); higher = more viable, active = viable (0.7 or more)
How it was run: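 RAW-Dual macrophages in 384-well plates were treated overnight with compound at 10 μM final. IncuCyte imaging recorded confluency, and IncuCyte software built two confluency masks across every imaged well. The viability score expresses confluency relative to resting cells and was judged against a cutoff, which a compound met only if both masks exceeded 70% of resting cells.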

[4] = agonist: CpG ODN 1826 0.5 ug/mL

| Structure (SMILES) | NF-kB reporter [1, 4] | NF-kB reporter ([1]; agonist: LPS 0.1 ug/mL) | NF-kB reporter ([1]; agonist: MPLA […]) | IRF reporter ([2]; agonist: 3'3'-cGAMP 10 ug/mL) | IRF reporter ([2]; agonist: LPS 0.1 ug/mL) | IRF reporter ([2]; agonist: MPLA […]) | viability score [3] |
| --- | --- | --- | --- | --- | --- | --- | --- |
| O=C(CCCN1CCC(n2c(=O)[nH]c3ccccc32)CC1)c1ccc(F)cc1 [Prestw-484] | 0.641 ± 0.18 | 1.11 ± 0.096 | 1.02 ± 0.097 | 0.851 ± 0.035 | 1.1 ± 0.12 | 1.33 ± 0.14 | 1 (active) |
| Fc1ccc(CNCCc2c[nH]c3ccccc23)cc1 | 0.733 ± 0.32 | 1.08 ± 0.15 | 0.955 ± 0.075 | 0.751 ± 0.063 | 1.1 ± 0.12 | 1.29 ± 0.28 | 0.599 (inactive) |
| Cc1c(NC=C2C(=O)NC(=O)NC2=O)c(=O)n(-c2ccccc2)n1C | 0.967 ± 0.077 | 1.08 ± 0.074 | 0.957 ± 0.06 | 1.01 ± 0.029 | 1.45 ± 0.2 | 1.08 ± 0.069 | 1.02 (active) |
| COc1cc2c(cc1OC)C1C(=O)c3ccc4c(c3OC1CO2)CC(C(C)C)O4 (centres undefined) | 1.11 ± 0.19 | 1.48 ± 0.12 | 2.31 ± 0.18 | 0.857 ± 0.06 | 1.89 ± 0.32 | 2.1 ± 0.4 | 0.976 (active) |
| COc1cc(CNCCc2ccc(OC)c(OC)c2)cc(OC)c1 | 0.973 ± 0.078 | 0.959 ± 0.14 | 0.989 ± 0.093 | 1.02 ± 0.032 | 1.22 ± 0.13 | 1.45 ± 0.18 | 1.02 (active) |
| CCC1CN2CCC1CC2C(O)c1ccnc2ccc(OC)cc12 (centres undefined) | 1.05 ± 0.25 | 1.16 ± 0.066 | 1.1 ± 0.08 | 0.565 ± 0.021 | 1.21 ± 0.17 | 1.33 ± 0.26 | 0.983 (active) |
| CC(=O)Oc1ccc(C=Cc2cc(OC(C)=O)cc(OC(C)=O)c2)cc1 | 1.12 ± 0.069 | 1.15 ± 0.073 | 1.12 ± 0.092 | 0.87 ± 0.029 | 0.953 ± 0.088 | 0.896 ± 0.093 | 1 (active) |
| COC12CC(COC(=O)c3cncc(Br)c3)CN(C)C1Cc1cn(C)c3cccc2c13 (centres undefined) | 1.02 ± 0.11 | 1.01 ± 0.078 | 1.03 ± 0.13 | 0.905 ± 0.065 | 1.16 ± 0.11 | 1.19 ± 0.16 | 1.04 (active) |
| O=C(O)COc1cc(Cl)c(Cl)cc1Cl | 0.993 ± 0.076 | 0.836 ± 0.11 | 0.995 ± 0.093 | 1.02 ± 0.039 | 1.37 ± 0.18 | 1.46 ± 0.26 | 1.04 (active) |
| C=C1C[C@@H]2[C@H](CC[C@]3(C)C(=O)CC[C@@H]23)[C@@]2(C)C=CC(=O)C=C12 | 0.843 ± 0.064 | 0.79 ± 0.091 | 0.984 ± 0.033 | 0.789 ± 0.051 | 0.911 ± 0.095 | 0.908 ± 0.16 | 0.987 (active) |
| COc1cc2c(c(OC)c1OC)-c1ccc(OC)c(=O)cc1[C@@H](NC(C)=O)CC2 | 2.45 ± 0.12 | 1.8 ± 0.14 | 2.47 ± 0.11 | 0.0843 ± 0.011 | 1.5 ± 0.13 | 1.91 ± 0.42 | 0.687 (inactive) |
| CCNCC.O=C(O)Cc1ccccc1Nc1c(Cl)cccc1Cl | 1.16 ± 0.18 | 1.08 ± 0.38 | 0.993 ± 0.058 | 0.921 ± 0.034 | 1.21 ± 0.43 | 1.02 ± 0.11 | 0.993 (active) |
| CCOC(=O)c1ccccc1-c1ccc(C=C2C(=O)NC(=O)N(c3cccc(C)c3)C2=O)o1 | 1 ± 0.18 | 0.965 ± 0.11 | 0.881 ± 0.069 | 1 ± 0.029 | 1.2 ± 0.14 | 1.09 ± 0.12 | 0.995 (active) |
| COc1ccc(CCNCc2ccc(OC)c(OC)c2OC)cc1OC | 1.01 ± 0.11 | 0.876 ± 0.14 | 0.942 ± 0.052 | 0.927 ± 0.16 | 1.01 ± 0.044 | 0.997 ± 0.11 | 0.998 (active) |
| C1=C(c2c[nH]c3ccccc23)CCNC1 | 0.448 ± 0.025 | 1.03 ± 0.069 | 0.915 ± 0.079 | 0.496 ± 0.016 | 1.15 ± 0.077 | 0.898 ± 0.087 | 0.989 (active) |
| O=C(O)c1nn(Cc2ccc(Cl)cc2Cl)c2ccccc12 | 0.833 ± 0.12 | 0.959 ± 0.14 | 0.943 ± 0.055 | 0.926 ± 0.033 | 1.04 ± 0.25 | 1.06 ± 0.18 | 1 (active) |
| CC12CCC3C(CC=C4CC(O)CCC43C)C1CC(=Cc1cccc(F)c1)C2=O (centres undefined) | 0.722 ± 0.046 | 1 ± 0.061 | 1.05 ± 0.083 | 0.907 ± 0.03 | 1.61 ± 0.13 | 1.31 ± 0.12 | 0.933 (active) |
| O=Cc1cn(Cc2cccc3ccccc23)c2ccccc12 | 0.959 ± 0.16 | 1.01 ± 0.11 | 1.16 ± 0.12 | 1.09 ± 0.03 | 1.25 ± 0.28 | 1.23 ± 0.25 | 0.989 (active) |
| O=C1NC(=O)C(=CNc2ccccc2C(F)(F)F)C(=O)N1 | 1.13 ± 0.11 | 0.946 ± 0.11 | 1.04 ± 0.1 | 1.02 ± 0.034 | 1.21 ± 0.24 | 1.2 ± 0.2 | 1.02 (active) |
| Cc1noc(C)c1CC(=O)N1CCCSCC1CN1CCCC1 (centres undefined) | 0.943 ± 0.093 | 1.03 ± 0.083 | 0.906 ± 0.04 | 1.1 ± 0.065 | 1.09 ± 0.11 | 0.972 ± 0.14 | 1 (active) |
| COc1ccc(CNCCc2c[nH]c3ccccc23)c(OC)c1C | 0.258 ± 0.021 | 0.924 ± 0.076 | 2.6 ± 0.15 | 1.4 ± 0.048 | 3.32 ± 0.42 | 2.88 ± 0.25 | 0.178 (inactive) |
| O=C1NC(=O)N(c2ccccc2F)C(=O)C1=Cc1ccc(OCc2ccc([N+](=O)[O-])cc2)c(Cl)c1 | 0.917 ± 0.072 | 1.03 ± 0.068 | 0.894 ± 0.057 | 0.916 ± 0.049 | 1.22 ± 0.15 | 1.02 ± 0.065 | 1.01 (active) |
| O=C1CCC(=O)N1C1CC2CCC(C1)N2C(=O)Cc1cccc2ccccc12 (centres undefined) | 0.977 ± 0.049 | 1.12 ± 0.099 | 0.913 ± 0.11 | 1.08 ± 0.066 | 1.25 ± 0.076 | 1.16 ± 0.21 | 1.01 (active) |
| COc1ccccc1N1C(=O)C(=Cc2ccc(C)s2)C(=O)NC1=S | 1.07 ± 0.11 | 1.08 ± 0.093 | 0.973 ± 0.084 | 0.953 ± 0.049 | 1.8 ± 0.28 | 1.39 ± 0.14 | 0.992 (active) |
| c1cc2c(cc1C1OCC3C(c4ccc5c(c4)OCO5)OCC13)OCO2 (centres undefined) | 0.745 ± 0.22 | 1.16 ± 0.058 | 1.1 ± 0.082 | 0.841 ± 0.041 | 1.22 ± 0.17 | 1.24 ± 0.12 | 1 (active) |
| C1CCc2nnnn2CC1 [Prestw-162] | 1.27 ± 0.3 | 0.966 ± 0.18 | 1.03 ± 0.1 | 0.941 ± 0.039 | 1.11 ± 0.17 | 1.03 ± 0.23 | 1.01 (active) |
| Cc1c(NN=C2C(=O)NC(=O)NC2=O)c(=O)n(-c2ccccc2)n1C | 1.02 ± 0.1 | 1.03 ± 0.086 | 0.958 ± 0.042 | 0.951 ± 0.13 | 1.08 ± 0.096 | 0.932 ± 0.14 | 0.999 (active) |
